Laboratory results as given in PubChem BioAssay AID2284191 (EPA ToxCast).
Calls of active or inactive are those of the source. Rule for the calls: active = hit-call score of the fitted dose curve at least 0.9, where 1 is the maximum; inactive = score below 0.9.

Biological target: human Serotonin Receptor 5-HT5A Agonism, HTR5A (gene 3361) (UniProt P47898)
Experiment: ERF_FR_GPCR_hHTR5A: Eurofins (ERF) G Protein-Coupled Receptor (GPCR) Radioligand Binding LeadHunter Assay for human Serotonin Receptor 5-HT5A Agonism
Protocol: ERF_FR_GPCR_hHTR5A is a biochemical, single-readout assay that uses extracted gene-proteins in a cell-free assay. Measurements were taken 2 hour after chemical dosing in a 96-well plate. See 5-HT5A Human Serotonin GPCR Binding (Agonist Radioligand) Assay, Cerep.ERF_FR_GPCR_hHTR5A is an assay component calculated from the ERF_FR_GPCR_hHTR5A assay. It is designed to measure radioligand binding using a type of binding reporter as detected by scintillation counting with radiometry technology.Data from the assay component ERF_FR_GPCR_hHTR5A was analyzed at the assay endpoint, ERF_FR_GPCR_hHTR5A, in the positive analysis fitting direction relative to DMSO as the negative control and baseline of activity. Using a type of binding reporter, gain-of-signal activity can be used to understand changes in binding as they relate to gene HTR5A. To generalize the intended target to other relatable targets, this assay endpoint is annotated to the gpcr intended target family, where the subfamily is serotonin.
Human cells are incubated for 120 minutes at 37 C with [3H]LSD ligand (1.5 nM) and serotonin as control inhibitor. Test Sample Requirements: Minimum for 1) Screen: 60 ul of 10 mM stock -OR- 1 mg (pre-weighed) for 10 uM final testing. 2) Dose Response: 90 ul of 10 mM stock -OR- 1 mg (pre-weighed) for a top concentration at 10 uM.

Chain of human Serotonin Receptor 5-HT5A Agonism, HTR5A (gene 3361) (P47898 whole entry, looked up): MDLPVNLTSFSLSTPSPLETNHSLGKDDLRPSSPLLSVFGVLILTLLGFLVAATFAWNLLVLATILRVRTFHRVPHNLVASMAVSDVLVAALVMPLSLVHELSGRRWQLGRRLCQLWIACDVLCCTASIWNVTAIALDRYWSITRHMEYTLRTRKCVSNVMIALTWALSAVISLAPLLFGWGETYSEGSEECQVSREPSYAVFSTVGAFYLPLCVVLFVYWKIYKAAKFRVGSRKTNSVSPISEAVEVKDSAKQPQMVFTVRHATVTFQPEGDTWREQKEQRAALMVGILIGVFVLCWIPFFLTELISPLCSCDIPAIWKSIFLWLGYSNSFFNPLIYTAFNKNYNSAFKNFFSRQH

| Structure (SMILES) | AC50 |
| --- | --- |
| O=C(/C=C/c1ccc(O)cc1)CC(=O)/C=C/c1ccc(O)cc1 | 1680 nM (active) |
